# A selection: hits, their analogues and other compounds. The true share with any hit is near 11%.
# PNC assembly inh: inhibitors of perinucleolar compartment assembly; PC3M PTB-GFP, PNC prevalence imaging, 16 h; hits give low values; actives 3.1% (n = 140,000); activity change (PNC), negative = inhibition, % at 10 µM;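 active means readout at or below -70, meaning at least 70% loss of cells showing the perinucleolar compartment, a nuclear body marking cancer cells; inconclusive means readout between -30 and a set limit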;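 further: plate controls were DMSO wells for no effect and camptothecin positive control wells for full effect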
#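 Read-out is percentage of cells bearing a perinucleolar compartment, from automated 20x imaging of fixed, Hoechst-stained PC3M PTB-GFP cells. Cells were seeded 4 h, then exposed 16 h to compound (23 nl of library stock) in duplicate plates.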
# ALDH1A1 block: blocks purified human ALDH1A1 activity; P00352; Purified ALDH1A1, NADH fluorescence, propionaldehyde substrate; Potency, µM (highest dose often 75.3 µM), inactives show at the highest dose activity, negative = inhibition, hits mostly inhibitors; actives 7.3% (n = 220,000); active means well fitted inhibition curve with a large enough effect, not every such curve was filed as active; inconclusive means small, poorly fitted or top-dose-only effect, or another doubt; inactive means no such curve, though single readings can be large or run the other way;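 further: potency means the concentration at half of the fitted maximal effect; plate controls were no enzyme wells and a reference inhibitor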
# Target sequence (P00352 whole entry, looked up): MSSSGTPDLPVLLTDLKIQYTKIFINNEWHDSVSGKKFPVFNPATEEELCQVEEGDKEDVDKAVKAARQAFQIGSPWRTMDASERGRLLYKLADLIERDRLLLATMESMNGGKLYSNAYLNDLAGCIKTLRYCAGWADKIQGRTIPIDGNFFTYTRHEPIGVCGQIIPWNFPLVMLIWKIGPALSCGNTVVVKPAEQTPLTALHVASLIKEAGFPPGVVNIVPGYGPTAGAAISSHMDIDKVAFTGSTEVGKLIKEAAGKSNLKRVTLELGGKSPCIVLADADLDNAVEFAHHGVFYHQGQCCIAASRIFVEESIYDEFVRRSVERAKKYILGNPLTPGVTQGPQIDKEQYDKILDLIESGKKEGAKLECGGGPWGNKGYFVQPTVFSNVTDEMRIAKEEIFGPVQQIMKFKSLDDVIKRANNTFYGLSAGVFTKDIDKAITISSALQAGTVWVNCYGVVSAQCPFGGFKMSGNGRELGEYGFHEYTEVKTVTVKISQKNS
# HTT aggregate: reduces HttQ103-GFP aggregates in PC12 cells; PC12 HttQ103-GFP aggregates, Acumen cytometry, 40 h; Potency, µM (top dose mostly 46.1 µM), for the others: at the highest dose activity change, negative = inhibition, usual class: inhibitors; actives 1.1% (n = 220,000); further: potency means the concentration at half of the fitted maximal effect; on the % scale 0 is the no-effect control and ±100 the full control effect; nearly all actives have a fitted effect of over 60% in size
#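 PC12/HTTQ103-GFP, ecdysone-inducible; teb 100 nM; cpd qHTS titration; GFP aggregates read on laser cytometer, Ex 488/Em 500-530 nm.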
# HTT cytoprotect: Huntington cell model cytoprotection by ATP luminescence; PC12 HTT-Q103 induced, cytoprotection, ATP luminescence, 40 h; Potency, µM (highest dose often 56.4 µM), inactives show cytoprotection (ATP increase), most hits filed as activators; actives 0.14% (n = 230,000); further: potency means the concentration at half of the fitted maximal effect; % of control where 0% means no effect; nearly all actives have a fitted effect of over 45% in size
#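 Huntington model: PC12 line, ecdysone-inducible HTTQ103 exon1–GFP, tebufenozide 100 nM. Test articles in a dose series. Endpoint luminescence from cellular ATP.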
# RGS12 GoLoco inh: RGS12 GoLoco-Gai1 interaction inhibition; AID 880; Gai1:RGS12 GoLoco peptide FP, rhodamine, 10 min; actives 0.44% (n = 230,000); P63096; Potency, µM (highest dose often 61.6 µM), inactives show top-dose activity, negative = inhibition, actives largely listed as inhibitors; active means well fitted inhibition curve with a large enough effect, not every such curve was filed as active; inactive means no such curve, though single readings can be large or run the other way; further: potency means the concentration at half of the fitted maximal effect; on the % scale 0 is the no-effect control and ±100 the full control effect; nearly all actives have a fitted effect of over 30% in size
# HPGD block: HPGD (human) dehydrogenase inhibition; P15428; AID 894; purified HPGD, NADH fluorescence kinetic, PGE2 substrate; Potency, µM, without a hit: at the highest dose activity change, negative = inhibition, actives largely listed as inhibitors; actives 4.3% (n = 150,000); active means well fitted inhibition curve with a large enough effect, not every such curve was filed as active; inconclusive means small, poorly fitted or top-dose-only effect, or another doubt; inactive means no such curve, though single readings can be large or run the other way; further: potency means the concentration at half of the fitted maximal effect; on the % scale 0 is the no-effect control and ±100 the full control effect
# Target sequence (P15428 whole entry, looked up): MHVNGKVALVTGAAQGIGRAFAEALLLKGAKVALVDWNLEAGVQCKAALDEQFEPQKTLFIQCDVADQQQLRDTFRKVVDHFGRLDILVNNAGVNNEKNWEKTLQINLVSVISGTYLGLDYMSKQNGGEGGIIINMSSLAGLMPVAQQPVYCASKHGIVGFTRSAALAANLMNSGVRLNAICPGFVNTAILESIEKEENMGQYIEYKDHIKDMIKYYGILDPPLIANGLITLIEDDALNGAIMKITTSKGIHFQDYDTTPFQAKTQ
#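 NADH formation kinetics: reaction with 30 uM PGE2 and 1 mM NAD+ (final), 20 nM enzyme, Tris-HCl pH 8 with Tween 20, after 15 min compound preincubation at room temperature. Fluorescence change, last versus first of five reads.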
# * = called active by the depositor; ? = inconclusive; · = no result given; [ ] = dose if it differs, or a comment. Unless noted, the call rests on the fitted dose curve; in most records, active means well fitted curve in the direction sought with a large enough effect; inconclusive means small, poorly fitted or top-dose-only effect, or another doubt; inactive means no such curve, though single readings can be large; an effect the other way counts as inactive or inconclusive.
SMILES,PNC assembly inh,ALDH1A1 block,HTT aggregate,HTT cytoprotect,RGS12 GoLoco inh,HPGD block
C=CCNS(=O)(=O)c1ncnc2nc[nH]c12,·,8%[13.5 µM],·,8%[10 µM],-10%[14.2 µM],-5%
O=C(c1cc2nc(-c3ccc(F)cc3)cc(C(F)(F)F)n2n1)N1CCCC1,-3,6%,-15%,-8%[10 µM],6%,3.5µM*
Cc1ccc(S(=O)(=O)Nc2cccc(CP(=O)(c3ccccc3)c3ccccc3)c2)cc1,·,24µM*,-23%[9.22 µM],-17%[10 µM],1%,·
S=C(NCC1CCCO1)Nc1ccc(Cl)cc1Cl (centres undefined),?,-5%,12%,22%[10 µM],3%,28µM*
O=C(CN1C(=O)C2C3CCC(C3)C2C1=O)N1CCN(Cc2ccccc2)CC1 (centres undefined),·,-5%,5%[9.22 µM],21%[10 µM],12%,·
CCCC(=O)NC(=S)Nc1ccc(N2CCN(C(=O)c3cccs3)CC2)cc1,·,?,?,·,14%,·
O=C(O)c1cccc(NC(=S)N/N=C/c2cccnc2)c1,·,25µM*,16%,1%,-10%,·
CCOC(=O)c1c(N)sc2c1CCC1C(=O)N(C3CCCCC3)C(=O)C21 (centres undefined),-6,13µM*,-14%,-1%[10 µM],16%,?
CN(C)c1nc(/C=C(\C#N)C(N)=O)c(Cl)n1-c1ccc(F)cc1,·,-2%,-24%,?,-12%,·
c1ccc(CN2COc3c(ccc4c5c(ccc34)CN(Cc3ccccc3)CO5)C2)cc1,·,-5%[13.5 µM],·,12%[10 µM],2%[14.2 µM],3%
COC(=O)c1ccc(C(NC(=O)OCc2ccccc2)/C(F)=C/[C@@H](C)C(=O)Nc2ccc(OC)cc2)cc1 (some centres undefined),·,6%,·,-53%,6%,-3%
c1ccc(CCNc2ncnc3nc[nH]c23)cc1,?,3%,11µM*,-27%[0.074 µM],16%,-5%
CCC(C)Sc1cc(C(F)(F)F)c(C(=O)Nc2ccc(Cl)cc2)cn1 (centres undefined),·,11%,-4%[9.22 µM],11%[10 µM],2%,·
COc1ccc(C(=O)N2CCC[C@@]3(CCN(Cc4ccncc4)C3)C2)cc1,·,28µM*,·,?,-5%,35µM*
CC(C)Cc1csc(NC(=O)c2ccc(F)cc2)c1C(=O)O,56,3%,?,-73%[10 µM],-5%,25µM*
c1ccc(-n2nnnc2SCc2cn3ccccc3n2)cc1,34,4µM*,-4%,-12%,14%,-7%
C/C(=N\NC(=O)c1cccc(Cl)c1)C1C(=O)c2ccccc2C1=O,12,13µM*,?,-80%[10 µM],8%,?
C/C(=N\NC(N)=S)C1C2C3CC4C5CC(C42)C1C53 (centres undefined),·,?,-24%,11µM*,-15%,·
O=C(NC1CC1)c1ccc2c(c1)ncn2C1CCCC1,?,?,-4%,-8%,-9%,14µM*
NC(=O)c1c(N)sc2c1CCC2,·,?,-18%[9.22 µM],12%[10 µM],4%,·
CCC(=O)Nc1ccc2c(c1)ncn2-c1ccccc1OC,-3,-5%,-4%,3%,6%,-16%
Cc1nc2[nH]c(=O)[nH]c(=O)c2[nH]1,·,-9%,·,?,1%,-10%
C=CCC(C)(Nc1ccccc1)C(=O)OCC (centres undefined),·,-6%,·,-12%,-18%,-7%
N=C(N)SCc1cc(Cl)cc(Cl)c1O,·,-4%[13.5 µM],·,7%[10 µM],17%[14.2 µM],-5%
COc1cccc(Cn2c(=O)c(CCc3ccccc3)nc3cnc(N4CCNCC4)nc32)c1,·,?,·,-37%,-6%,·
SMILES,PNC assembly inh,ALDH1A1 block,HTT aggregate,HTT cytoprotect,RGS12 GoLoco inh,HPGD block
COc1ccc(C2Sc3nncn3N2Cc2ccc(C#N)cc2)cc1 (centres undefined),15,10µM*,23%,-5%,2%,-7%
Cc1cc(=O)c2ccccc2n1CC(=O)NCc1ccccc1,-96*,-1%,-13%,·,-2%,-10%
OC(c1cccs1)(c1cccs1)C1C[N+]2(CF)CCC1CC2 (centres undefined),-98*,7%,-4%,11%[10 µM],1%,-5%
COc1cccc(C(=O)Nc2ccc(S(=O)(=O)Nc3nccc(C)n3)cc2)c1,?,-11%,11%,20%[10 µM],4%,28µM*
Cc1nn(Cc2ccc(Cl)c(Cl)c2)c(C)c1NC(=O)c1cc(CC(C)C)on1,3,?,10µM*,15%,9%,-13%
CC(/C=C/c1cccs1)=C\C(=O)O,38,2%,-9%,-1%,-10%,-21%
CCOc1cc(C(=O)Nc2ccc3c(c2)OCO3)ccc1OCCOc1ccccc1Cl,-87*,-2%,30%,-16%,-3%,-11%
CCN1C(=O)/C(=C/C=C2/Sc3ccc4ccccc4c3N2CCO)SC1=S,?,-3%,0%,·,235%,-10%
O=C1C(=O)c2ccc(-c3ccccc3)cc2-c2ccccc21,-105*,1%,4.5µM*,-97%[10 µM],-7%,-12%
O=C(NCc1ccccc1)c1ccc(Oc2ccc(C(=O)NCc3ccccc3)cc2)cc1,5,0%,-17%,?,-4%,13µM*
Cc1ccc(CNc2oc(-c3ccco3)nc2S(=O)(=O)c2ccccc2)cc1,-5,28µM*,-17%,7%[1.9 µM],10%,-25%
CCOC(=O)C1=C(C)C(c2ccc(OC)cc2)NC(=S)N1 (centres undefined),?,2.2µM*,?,-29%,11%,-9%
O=C1CC(N2CCCN(C3CC(=O)N(c4ccc(F)cc4)C3=O)CC2)C(=O)N1c1ccc(F)cc1 (centres undefined),-13,13µM*,?,-20%[0.074 µM],-2%,-5%
COc1ccc(C(=O)O)cc1S(=O)(=O)NCCN(C)C,·,11%,-7%[9.22 µM],-9%[10 µM],16%,·
O=C1C=C(Nc2nc(C(=O)O)cc(=O)[nH]2)c2ccccc2C1=O,·,0%[13.5 µM],·,0%[10 µM],-3%[14.2 µM],-1%
O=[N+]([O-])c1ccc(/C=N/n2c(C3CCCCC3)n[nH]c2=S)cc1,6,-2%,1%,-11%,-21%,4.5µM*
Cc1cc(C)n2nc[n+](C)c2n1,?,0%,-5%,-7%[10 µM],18%,-9%
CCCCC[C@@H](O)[C@@H]1C(=O)O[C@@H](C)[C@@H](O)\C=C/C=C\C=C/C=C\C=C(\C)[C@H](O)C[C@H](O)C[C@H](O)C[C@H](O)C[C@H](O)C[C@H](O)C[C@@H]1O,·,·,·,-5%[10 µM],·,·
O=C(CCCNS(=O)(=O)c1cccc2nsnc12)NCc1ccccc1,?,5µM*,9%,-8%,·,·
C(/C=C/c1ccco1)=N/N1CCN(c2ccccc2)CC1,-6,?,20%,-17%,-10%,-12%
O=C(CCl)Nc1ccc(N2CCCCCC2)cc1,·,2.2µM*,·,·,-9%,·
C=C(C(C)=O)C(O)c1ccc2ccccc2c1 (centres undefined),·,-7%,·,-24%,-4%,-1%
CN(NC(=O)c1cccc(Cl)c1)c1nc(-c2ccccc2)nnc1C(F)(F)F,3,0%,1µM*,·,2%,-7%
CC(=O)Nc1ccc(NC(=O)C(C)OC(=O)CNC(=O)c2sc3ccccc3c2Cl)cc1 (centres undefined),19,3%,16%,15%[10 µM],-25%,-13%
COc1cc([N+](=O)[O-])ccc1NC(=O)C[n+]1cccc(C)c1,-18,?,17%,22%[10 µM],-2%,-13%

# Bioassay records as filed in PubChem.
